A selection: hits, their analogues and other compounds. The true share with any hit is near 6%.
DRD3 agonist: qHTS of D3 Dopamine Receptor Agonist: qHTS; hit rate 0.58% among 410,000; AID 652048, 2013; max activation, %; D3R DiscoveRx beta-arrestin cells, luminescence, 90 min; in the data active means max activation above about 30%
Target sequence (P35462 whole entry, looked up): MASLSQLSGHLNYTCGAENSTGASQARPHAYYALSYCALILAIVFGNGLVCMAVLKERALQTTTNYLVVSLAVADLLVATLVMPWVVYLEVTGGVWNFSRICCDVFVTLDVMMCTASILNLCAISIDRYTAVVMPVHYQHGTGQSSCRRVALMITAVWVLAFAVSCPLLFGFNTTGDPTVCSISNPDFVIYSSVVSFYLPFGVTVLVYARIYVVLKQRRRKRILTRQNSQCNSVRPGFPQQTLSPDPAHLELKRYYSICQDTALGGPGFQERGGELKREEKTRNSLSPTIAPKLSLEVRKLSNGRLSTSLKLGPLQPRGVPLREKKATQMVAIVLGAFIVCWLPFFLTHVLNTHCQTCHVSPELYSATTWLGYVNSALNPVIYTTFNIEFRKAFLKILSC
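Cells at 1500/well, incubated overnight, then treated with pinned compounds (dopamine as control) for 90 min at 37 degrees C. DiscoveRx reagent added for 30 - 60 minutes at room temperature; luminescence read.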
D3 antag: qHTS of D3 Dopamine Receptor Antagonist: qHTS. D(3) dopamine receptor (Homo sapiens), P35462. D3R cells, DiscoveRx beta-arrestin luminescence, antagonist mode; hits give low values. max response, negative = inhibition, %. hit rate 2.5% among 360,000; in the data active means max response below about -50%; inconclusive means no clear call, values can overlap the other calls
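Cells plated overnight at 1500 cells/well, then exposed to library compounds with dopamine controls for 90 minutes at 37 degrees C. DiscoveRx reagent added for 30–60 minutes at room temperature; luminescence read, quantitative HTS format.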
D1 antag: Antagonist of Human D 1 Dopamine Receptor: qHTS | activity change, negative = inhibition, % at 10 µM | hit rate 3.2% among 360,000 | AID 504652, 2011 | HEK293 TREx D1 cells, calcium flux, dopamine EC80; hits give low values; in the data active means activity change below about -30%
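HEK293 T-REx cells expressing inducible, force-coupled D1 receptor; no-wash Ca dye, 30–90 min RT. Cmpd → 180 s read at 1 Hz → EC80 DA → 180 s read.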
D1 agonist: Allosteric Agonists of the Human D1 Dopamine Receptor: qHTS; D(1A) dopamine receptor (Homo sapiens), P21728; HEK293 T-REx D1 cells, calcium flux, agonist mode; activation, % at 2 µM; hit rate 1% among 360,000; in the data active means activation above about 30%
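Inducible HEK293 T-REx D1 cells, force-coupled to calcium signalling, were plated at 4000 cells/well with tetracycline and held overnight at 30 C. After no-wash calcium dye loading, compound-evoked calcium rise over 180 s flagged agonists.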
D1 potentiator: Potentiators of Human D1 Dopamine Receptor: qHTS; hit rate 0.036% among 360,000; HEK293 TREx D1 cells, calcium flux, dopamine EC20 potentiation; AID 504651, 2011; potentiation, % at 10 µM; D(1A) dopamine receptor (Homo sapiens), P21728; in the data active means potentiation above about 30%
Each line names hits and unclear results; the compound was inactive in the other large screens.

C=C(C)[C@@]12OC3(c4ccccc4)O[C@@H]1C1[C@@H]4O[C@]4(CO)[C@@H](O)[C@]4(O)C(=O)C(C)=C[C@H]4[C@@]1(O3)[C@H](C)[C@H]2OC(=O)/C=C/C=C/c1ccccc1 (stereo partly drawn)	D3 antag -61 (no result: D1 antag, D1 agonist, D1 potentiator)
COc1nc2ccccc2nc1N1CCN(C)CC1	D3 antag -83
O=C(O)Cn1cc(/C=C2\C(=O)NC(=O)N(c3ccc(Br)cc3)C2=O)c2ccccc21	D1 antag -31
N#Cc1ccccc1NC(=O)c1cccn(Cc2ccccc2)c1=O	none (no result: D3 antag, D1 antag)
COc1ccc(-c2nc(CN3C(=O)CN=C(c4ccccc4)c4cc(Cl)ccc43)c(C)o2)cc1	none (no result: D3 antag)
COC(=O)C1=C(c2ccccc2OCc2ccccc2)C[C@@H]2CC[C@H]1N2C	none (no result: D1 antag, D1 agonist, D1 potentiator)
CC(=O)O[C@H]1C[C@H](O[C@H]2[C@@H](O)C[C@H](O[C@H]3[C@@H](O)C[C@H](O[C@H]4CC[C@@]5(C)[C@H](CC[C@@H]6[C@@H]5C[C@@H](O)[C@]5(C)[C@@H](C7=CC(=O)OC7)CC[C@]65O)C4)O[C@@H]3C)O[C@@H]2C)O[C@H](C)[C@H]1O[C@@H]1O[C@H](CO)[C@@H](O)[C@H](O)[C@H]1O	none (no result: D3 antag, D1 antag, D1 agonist, D1 potentiator)
S=P(N1CCOCC1)(N1CC1)N1CC1	DRD3 agonist 34 (no result: D1 antag, D1 agonist, D1 potentiator)
O=[N+]([O-])c1ccc(N2CCNCC2)cc1N1CCCCC1	none
CCCCc1ccc(NC(=O)c2cccn(Cc3ccc(Cl)cc3)c2=O)cc1	none (no result: D3 antag)
CC(C)(N)Cc1ccc(Cl)cc1	none (no result: D3 antag, D1 antag, D1 agonist, D1 potentiator)
CC1=C(/C=C/c2ccccc2)CCN(C)C1	D3 antag -63
c1ccc(C2(N3CCCCC3)CCCCC2)cc1	none (no result: D1 antag, D1 agonist, D1 potentiator)
CCN(CC)CCSc1nc2ccccc2c(=O)n1-c1ccc(Cl)cc1	none (no result: D3 antag)
Fc1ccc(CCNCc2cccc(Cl)c2)cc1	D3 antag -56, D1 agonist 42
CC(Cc1ccc2c(c1)OCO2)NO (stereo not drawn)	none (no result: D3 antag, D1 antag, D1 agonist, D1 potentiator)
COc1cc(CC(C)N)cc(OC)c1OC (stereo not drawn)	none (no result: D3 antag, D1 antag, D1 agonist, D1 potentiator)
CNc1ccc(C(=O)CC(O)CCC(C)C2OC(=O)CC(O)CC(=O)CC(O)CC(O)CC(O)CC(O)CC3(O)CC(O)C(C(=O)OC)C(CC(O[C@@H]4O[C@H](C)[C@@H](O)[C@H](N)[C@@H]4O)/C=C/C=C/C=C/C=C/C=C/C=C/C=C/C2C)O3)cc1 (stereo partly drawn)	none (no result: D3 antag, D1 antag, D1 agonist, D1 potentiator)
O=C1NC(=O)N(Cc2ccc(F)cc2)C(=O)/C1=C\C=C\c1ccco1	none
CCc1cc2c(N3CCN(C)CC3)ncnc2s1	D3 antag inconclusive
C=CCn1c(O)c(/C=C/C=Nc2ccccc2)c(=O)[nH]c1=O	none
CC(C)Oc1ccc(CC2(CCc3ccncc3)C(=O)NC(=O)NC2=O)cc1	DRD3 agonist 33
CCN(CC)C(=O)[C@@H]1C=C2c3cccc4[nH]cc(c34)C[C@H]2N(C)C1	DRD3 agonist 51 (no result: D3 antag, D1 antag, D1 agonist, D1 potentiator)
Cn1ncnc2c(=O)n(C)c(=O)nc1-2	D3 antag -81
O=c1[nH]c2ccccc2n1C1CCN(Cc2ccc(-c3[nH]c4cc5ncnc5cc4nc3-c3ccccc3)cc2)CC1	D3 antag -96 (no result: D1 antag, D1 agonist, D1 potentiator)
CN1CC=C(c2c[nH]c3ccccc23)CC1	D3 antag -85
COc1ccc(CN(CCc2c[nH]c3ccccc23)Cc2ccc(OC)cc2)cc1	D3 antag -50 (no result: D1 antag, D1 agonist, D1 potentiator)
Cc1cccc(-n2c(/C=C/c3cn(C)c4ccccc34)nc3ccccc3c2=O)c1	none (no result: D3 antag)
CCOC(=O)C1CCCN(c2ccc([N+](=O)[O-])c3nonc23)C1 (stereo not drawn)	D1 agonist 752
Cc1[nH]c2ccc(OC(F)(F)F)cc2c1CCNCc1ccc(Cl)cc1	D1 agonist 41
CCOC(C(=O)OCCCN(CC)CC)(c1ccccc1)c1ccccc1	D3 antag -55
CCC(=O)O[C@](Cc1ccccc1)(c1ccccc1)[C@H](C)CN(C)C	DRD3 agonist 55 (no result: D3 antag, D1 antag, D1 agonist, D1 potentiator)
c1ccc2c(CN3CCN(C4CCCCC4)CC3)c[nH]c2c1	D3 antag -67
O=[N+]([O-])c1ccc(N2CCCC(C(F)(F)F)C2)c2ccncc12 (stereo not drawn)	DRD3 agonist 32
N#CC1(N2CCCCC2)CCCCC1	none (no result: D3 antag, D1 antag, D1 agonist, D1 potentiator)
O=C(CN1CCOCC1)c1cccc2ccccc12	D3 antag -55
CCC(=O)OC1(Cc2ccc(CC)cc2)CC(C)N(C)CC1C (stereo not drawn)	D3 antag -56
O=C(c1cccc2ccccc12)C1CCCN(C2CCC2)C1 (stereo not drawn)	D3 antag -51
CCCCNC(C)Cc1ccccc1 (stereo not drawn)	D3 antag -51 (no result: D1 antag, D1 agonist, D1 potentiator)
Cn1c(O)c(C=NC2CCN(Cc3ccccc3)CC2)c(=O)[nH]c1=O	none
CN(C)C(=O)Oc1ccc(OCc2nc3ccccc3[nH]2)cc1	D1 antag -48
Cc1ccc(O)c(C(=O)c2cc(C(=O)NCc3ccccc3)c(=O)n(Cc3ccccc3)c2)c1	D3 antag -69
C[C@H]1CC[C@@H]2[C@@H](C)[C@H]3[C@H](C[C@H]4[C@@H]5CC=C6CC(O[C@@H]7O[C@H](CO)[C@H](O)[C@H](O[C@@H]8O[C@H](CO)[C@@H](O)[C@H](O)[C@H]8O)[C@H]7O[C@H]7O[C@@H](C)[C@H](O)[C@@H](O)[C@H]7O)CC[C@]6(C)[C@H]5CC[C@]34C)N2C1 (stereo partly drawn)	none (no result: D3 antag, D1 antag, D1 agonist, D1 potentiator)
Cc1ccc(-n2c(/C=C\c3ccc(F)c(F)c3)nc3ccccc3c2=O)c(C)c1	none (no result: D3 antag)
CCN1CCN(c2ncnc3ccc(Br)cc23)CC1	D3 antag -66
CN1CCN(CC#CCOc2ccc(Cl)cc2)CC1	none
O=C(c1ccc(CNS(=O)(=O)c2ccc(Br)cc2)cc1)N1CCC2(CC1)OCCO2	none
CSc1nc(N2CCN(C)CC2)c2ccccc2n1	none
Cc1ccc(-n2c(=O)[nH]c3ccc(Br)cc3c2=O)cc1	none (no result: D3 antag)
Cc1ccc(Cn2nnnc2CN2CCC(n3nnc4cc(C)ccc43)CC2)cc1	none
COc1ccc(C=C2C(=O)N(C)C(=O)N(C)C2=O)cc1COc1ccc(NC(C)=O)cc1	none
Cc1ccc(S(=O)(=O)N(c2cc(Cl)c(O)c(Cl)c2)P(=O)(OC(C)C)OC(C)C)cc1	D1 antag -33
C[C@H]1CC[C@]2(NC1)O[C@H]1C[C@H]3[C@@H]4CC[C@H]5C[C@@H](O[C@@H]6O[C@H](CO)[C@H](O[C@@H]7O[C@H](CO)[C@@H](O)[C@H](O[C@@H]8OC[C@@H](O)[C@H](O)[C@H]8O)[C@H]7O[C@@H]7O[C@H](CO)[C@@H](O)[C@H](O)[C@H]7O)[C@H](O)[C@H]6O)CC[C@]5(C)[C@H]4CC[C@]3(C)[C@H]1[C@@H]2C	none (no result: D3 antag, D1 antag, D1 agonist, D1 potentiator)
COP(=S)(OC)Oc1cc(Cl)c(Cl)cc1Cl	none (no result: D3 antag, D1 antag, D1 agonist, D1 potentiator)

Screens as filed in PubChem BioAssay.
